Data on one molecule can be found in ChEMBL document CHEMBL1961873, “Compounds: GSK PKIS; Assays: Nanosyn kinase panel” (2012).

Each structure is given as a SMILES string.

The target in test [1] is Protein kinase C gamma type (Homo sapiens) (UniProt P05129). As to conditions: at 1 µM.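 Note: each value is an averaged percent inhibition of the enzyme.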
Test [2] addresses T1, Protein kinase C iota type (Homo sapiens) (UniProt P41743).
T1 sequence (whole entry): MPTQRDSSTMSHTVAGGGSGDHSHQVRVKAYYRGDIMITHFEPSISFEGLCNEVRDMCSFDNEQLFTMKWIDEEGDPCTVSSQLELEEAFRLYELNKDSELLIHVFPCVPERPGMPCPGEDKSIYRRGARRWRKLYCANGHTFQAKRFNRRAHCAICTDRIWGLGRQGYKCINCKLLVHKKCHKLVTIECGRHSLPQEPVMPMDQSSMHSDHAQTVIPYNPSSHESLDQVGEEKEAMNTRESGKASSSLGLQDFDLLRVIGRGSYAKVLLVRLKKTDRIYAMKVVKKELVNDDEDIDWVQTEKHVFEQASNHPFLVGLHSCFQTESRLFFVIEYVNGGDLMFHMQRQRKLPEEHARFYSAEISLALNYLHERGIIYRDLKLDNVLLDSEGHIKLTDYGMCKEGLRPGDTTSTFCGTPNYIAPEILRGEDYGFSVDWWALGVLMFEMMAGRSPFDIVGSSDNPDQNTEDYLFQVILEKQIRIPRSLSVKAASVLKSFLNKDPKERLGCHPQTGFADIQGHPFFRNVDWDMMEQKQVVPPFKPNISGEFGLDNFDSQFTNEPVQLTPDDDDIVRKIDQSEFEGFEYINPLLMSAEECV
The settings on record: at 0.1 µM.

Test [3] has as its target T1, Protein kinase C iota type (Homo sapiens). As to conditions: at 1 µM.
Test [4] deals with Protein kinase C theta type (Homo sapiens) (UniProt Q04759). The settings on record: at 0.1 µM.
Chain of Protein kinase C theta type (Homo sapiens) (Q04759 whole entry, looked up): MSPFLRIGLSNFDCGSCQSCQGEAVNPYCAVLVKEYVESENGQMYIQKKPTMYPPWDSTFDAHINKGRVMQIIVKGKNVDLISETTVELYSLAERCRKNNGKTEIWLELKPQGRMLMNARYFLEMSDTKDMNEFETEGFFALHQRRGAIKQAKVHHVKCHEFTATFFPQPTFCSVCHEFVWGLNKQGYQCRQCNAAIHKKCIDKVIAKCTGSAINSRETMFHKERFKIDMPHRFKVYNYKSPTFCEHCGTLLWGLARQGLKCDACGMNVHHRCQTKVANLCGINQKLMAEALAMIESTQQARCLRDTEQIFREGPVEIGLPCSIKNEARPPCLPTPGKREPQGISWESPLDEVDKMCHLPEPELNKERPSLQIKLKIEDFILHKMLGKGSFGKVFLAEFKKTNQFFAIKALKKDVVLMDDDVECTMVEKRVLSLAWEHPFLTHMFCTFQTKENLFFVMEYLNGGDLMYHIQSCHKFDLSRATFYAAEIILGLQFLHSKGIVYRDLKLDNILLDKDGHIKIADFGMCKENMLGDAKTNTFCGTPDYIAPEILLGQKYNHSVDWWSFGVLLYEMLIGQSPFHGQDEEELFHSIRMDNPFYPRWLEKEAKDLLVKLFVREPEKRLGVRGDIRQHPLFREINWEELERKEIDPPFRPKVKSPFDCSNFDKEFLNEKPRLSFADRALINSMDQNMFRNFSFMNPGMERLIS
Test [5] has the same target. The settings on record: at 1 µM.
The target of test [6] is Protein kinase C beta type (Homo sapiens) (UniProt P05771). The settings on record: at 0.1 µM.
Chain of Protein kinase C beta type (Homo sapiens) (P05771 2-671 limits assumed): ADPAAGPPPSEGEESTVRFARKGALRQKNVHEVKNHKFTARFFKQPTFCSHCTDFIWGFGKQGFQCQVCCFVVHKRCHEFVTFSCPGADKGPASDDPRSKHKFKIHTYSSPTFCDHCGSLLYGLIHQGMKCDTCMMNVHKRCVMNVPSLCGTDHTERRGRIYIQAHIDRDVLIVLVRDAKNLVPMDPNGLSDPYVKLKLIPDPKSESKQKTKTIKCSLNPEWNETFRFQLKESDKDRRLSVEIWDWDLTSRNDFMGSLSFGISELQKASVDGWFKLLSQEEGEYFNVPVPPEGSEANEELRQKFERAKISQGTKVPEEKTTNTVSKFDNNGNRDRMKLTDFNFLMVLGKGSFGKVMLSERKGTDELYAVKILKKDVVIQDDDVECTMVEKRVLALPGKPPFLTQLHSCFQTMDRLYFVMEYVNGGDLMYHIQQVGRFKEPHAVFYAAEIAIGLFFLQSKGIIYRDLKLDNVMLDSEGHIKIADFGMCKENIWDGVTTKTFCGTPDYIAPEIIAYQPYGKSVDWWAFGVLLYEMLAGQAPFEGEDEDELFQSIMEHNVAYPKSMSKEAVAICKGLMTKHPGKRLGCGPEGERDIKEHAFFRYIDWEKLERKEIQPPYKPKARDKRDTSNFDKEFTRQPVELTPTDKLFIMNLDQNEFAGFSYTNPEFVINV
The target is the same in test [7]. As to conditions: at 1 µM.
Test [8] has as its target T2, Serine/threonine-protein kinase D1 (Homo sapiens) (UniProt Q15139).
T2 sequence (whole entry): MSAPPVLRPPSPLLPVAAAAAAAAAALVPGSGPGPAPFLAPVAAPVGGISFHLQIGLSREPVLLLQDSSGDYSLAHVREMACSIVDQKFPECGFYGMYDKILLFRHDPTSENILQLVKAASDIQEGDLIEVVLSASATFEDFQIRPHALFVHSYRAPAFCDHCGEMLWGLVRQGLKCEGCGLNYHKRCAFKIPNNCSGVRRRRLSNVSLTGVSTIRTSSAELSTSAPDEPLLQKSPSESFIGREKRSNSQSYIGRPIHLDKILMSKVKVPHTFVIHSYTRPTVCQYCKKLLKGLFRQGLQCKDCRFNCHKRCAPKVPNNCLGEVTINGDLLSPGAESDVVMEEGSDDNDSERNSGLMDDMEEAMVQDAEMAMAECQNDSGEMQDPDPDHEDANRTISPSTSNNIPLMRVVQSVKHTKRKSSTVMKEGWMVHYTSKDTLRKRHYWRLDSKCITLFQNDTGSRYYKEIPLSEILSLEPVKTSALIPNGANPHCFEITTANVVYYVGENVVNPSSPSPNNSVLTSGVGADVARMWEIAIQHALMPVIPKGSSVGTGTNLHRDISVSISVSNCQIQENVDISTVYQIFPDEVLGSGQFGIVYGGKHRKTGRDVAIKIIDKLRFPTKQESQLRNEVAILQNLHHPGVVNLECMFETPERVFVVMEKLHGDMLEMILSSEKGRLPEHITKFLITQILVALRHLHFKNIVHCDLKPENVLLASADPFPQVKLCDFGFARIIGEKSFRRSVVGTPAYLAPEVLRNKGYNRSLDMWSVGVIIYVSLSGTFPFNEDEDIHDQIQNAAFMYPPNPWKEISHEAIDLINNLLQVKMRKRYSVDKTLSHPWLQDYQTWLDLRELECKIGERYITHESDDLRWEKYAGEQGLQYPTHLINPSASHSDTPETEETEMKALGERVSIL
As to conditions: at 0.1 µM.

For test [9], the target named is T2, Serine/threonine-protein kinase D1 (Homo sapiens). The settings on record: at 1 µM.
Test [10] has as its target T3, Serine/threonine-protein kinase D2 (Homo sapiens) (UniProt Q9BZL6).
T3 sequence (whole entry): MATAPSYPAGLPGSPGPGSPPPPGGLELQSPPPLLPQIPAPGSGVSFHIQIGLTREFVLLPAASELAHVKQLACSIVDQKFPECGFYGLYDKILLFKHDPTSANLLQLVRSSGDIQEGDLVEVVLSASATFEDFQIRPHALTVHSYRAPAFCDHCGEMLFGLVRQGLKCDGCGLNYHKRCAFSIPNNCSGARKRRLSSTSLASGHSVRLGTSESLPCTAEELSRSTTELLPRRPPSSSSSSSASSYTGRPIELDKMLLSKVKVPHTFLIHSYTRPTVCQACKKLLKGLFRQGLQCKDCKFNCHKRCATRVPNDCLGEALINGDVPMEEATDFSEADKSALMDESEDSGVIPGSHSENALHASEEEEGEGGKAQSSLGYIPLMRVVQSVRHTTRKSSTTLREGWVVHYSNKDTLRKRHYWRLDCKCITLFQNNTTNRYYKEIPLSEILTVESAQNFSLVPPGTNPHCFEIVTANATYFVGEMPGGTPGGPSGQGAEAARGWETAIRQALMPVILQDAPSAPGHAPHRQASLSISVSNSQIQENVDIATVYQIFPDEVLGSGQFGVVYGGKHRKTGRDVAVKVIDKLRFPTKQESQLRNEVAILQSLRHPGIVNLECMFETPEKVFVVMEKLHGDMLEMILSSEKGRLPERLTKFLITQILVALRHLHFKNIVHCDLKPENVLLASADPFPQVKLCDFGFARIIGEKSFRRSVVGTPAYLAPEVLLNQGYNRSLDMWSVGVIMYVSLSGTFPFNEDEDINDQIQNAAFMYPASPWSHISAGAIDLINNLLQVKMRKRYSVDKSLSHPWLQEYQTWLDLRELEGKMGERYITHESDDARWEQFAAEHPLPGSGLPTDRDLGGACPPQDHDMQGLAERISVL
As to conditions: at 0.1 µM.

Test [11] deals with T3, Serine/threonine-protein kinase D2 (Homo sapiens). The settings on record: at 1 µM.
Test [12] deals with T4, Serine/threonine-protein kinase D3 (Homo sapiens) (UniProt O94806).
T4 sequence (whole entry): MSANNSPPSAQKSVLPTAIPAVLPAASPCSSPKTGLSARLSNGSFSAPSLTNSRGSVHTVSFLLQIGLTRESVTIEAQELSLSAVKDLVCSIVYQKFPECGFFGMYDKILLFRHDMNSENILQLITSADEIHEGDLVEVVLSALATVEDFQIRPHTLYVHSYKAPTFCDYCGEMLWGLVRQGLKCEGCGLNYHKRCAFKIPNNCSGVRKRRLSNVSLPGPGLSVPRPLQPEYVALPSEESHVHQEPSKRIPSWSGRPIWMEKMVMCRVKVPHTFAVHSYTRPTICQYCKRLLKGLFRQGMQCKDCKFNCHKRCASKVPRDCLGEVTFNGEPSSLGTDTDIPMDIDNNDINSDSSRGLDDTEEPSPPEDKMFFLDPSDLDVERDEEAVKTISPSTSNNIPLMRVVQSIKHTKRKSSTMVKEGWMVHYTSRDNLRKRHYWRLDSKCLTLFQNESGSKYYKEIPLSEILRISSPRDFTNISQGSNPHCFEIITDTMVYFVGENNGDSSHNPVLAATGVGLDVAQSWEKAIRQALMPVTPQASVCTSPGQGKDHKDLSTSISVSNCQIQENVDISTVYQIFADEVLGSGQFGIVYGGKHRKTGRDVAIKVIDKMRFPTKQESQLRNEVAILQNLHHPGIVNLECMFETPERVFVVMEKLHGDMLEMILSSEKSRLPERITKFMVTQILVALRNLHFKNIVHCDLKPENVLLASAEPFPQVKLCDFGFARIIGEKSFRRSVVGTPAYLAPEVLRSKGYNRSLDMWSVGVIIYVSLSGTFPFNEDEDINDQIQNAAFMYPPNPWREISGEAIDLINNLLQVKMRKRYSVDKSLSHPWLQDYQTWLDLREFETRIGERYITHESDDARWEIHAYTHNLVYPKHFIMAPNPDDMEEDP
The settings on record: at 0.1 µM.

The target in test [13] is T4, Serine/threonine-protein kinase D3 (Homo sapiens). The settings on record: at 1 µM.
The target in test [14] is T5, cGMP-dependent protein kinase 1 (Homo sapiens) (UniProt Q13976).
T5 sequence (whole entry): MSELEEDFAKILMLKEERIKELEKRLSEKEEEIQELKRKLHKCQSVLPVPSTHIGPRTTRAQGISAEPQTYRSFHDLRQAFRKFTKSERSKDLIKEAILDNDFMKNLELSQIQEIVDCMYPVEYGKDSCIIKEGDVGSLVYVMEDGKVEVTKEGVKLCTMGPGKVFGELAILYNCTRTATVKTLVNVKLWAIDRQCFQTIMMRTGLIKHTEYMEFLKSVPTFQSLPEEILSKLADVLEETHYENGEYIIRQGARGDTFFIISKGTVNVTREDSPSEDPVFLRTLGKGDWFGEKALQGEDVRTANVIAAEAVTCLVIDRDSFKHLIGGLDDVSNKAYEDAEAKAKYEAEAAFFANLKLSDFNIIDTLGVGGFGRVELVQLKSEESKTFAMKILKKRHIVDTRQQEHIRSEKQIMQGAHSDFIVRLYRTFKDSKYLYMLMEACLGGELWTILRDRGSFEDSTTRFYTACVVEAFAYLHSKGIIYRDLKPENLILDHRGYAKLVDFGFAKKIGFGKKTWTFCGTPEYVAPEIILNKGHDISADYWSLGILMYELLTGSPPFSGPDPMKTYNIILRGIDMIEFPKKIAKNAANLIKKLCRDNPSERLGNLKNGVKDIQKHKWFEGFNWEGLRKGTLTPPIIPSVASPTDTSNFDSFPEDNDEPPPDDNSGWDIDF
The settings on record: at 0.1 µM.

Test [15] addresses T5, cGMP-dependent protein kinase 1 (Homo sapiens). The settings on record: at 1 µM.
Test [16] addresses T6, cGMP-dependent protein kinase 2 (Homo sapiens) (UniProt Q13237).
T6 sequence (whole entry): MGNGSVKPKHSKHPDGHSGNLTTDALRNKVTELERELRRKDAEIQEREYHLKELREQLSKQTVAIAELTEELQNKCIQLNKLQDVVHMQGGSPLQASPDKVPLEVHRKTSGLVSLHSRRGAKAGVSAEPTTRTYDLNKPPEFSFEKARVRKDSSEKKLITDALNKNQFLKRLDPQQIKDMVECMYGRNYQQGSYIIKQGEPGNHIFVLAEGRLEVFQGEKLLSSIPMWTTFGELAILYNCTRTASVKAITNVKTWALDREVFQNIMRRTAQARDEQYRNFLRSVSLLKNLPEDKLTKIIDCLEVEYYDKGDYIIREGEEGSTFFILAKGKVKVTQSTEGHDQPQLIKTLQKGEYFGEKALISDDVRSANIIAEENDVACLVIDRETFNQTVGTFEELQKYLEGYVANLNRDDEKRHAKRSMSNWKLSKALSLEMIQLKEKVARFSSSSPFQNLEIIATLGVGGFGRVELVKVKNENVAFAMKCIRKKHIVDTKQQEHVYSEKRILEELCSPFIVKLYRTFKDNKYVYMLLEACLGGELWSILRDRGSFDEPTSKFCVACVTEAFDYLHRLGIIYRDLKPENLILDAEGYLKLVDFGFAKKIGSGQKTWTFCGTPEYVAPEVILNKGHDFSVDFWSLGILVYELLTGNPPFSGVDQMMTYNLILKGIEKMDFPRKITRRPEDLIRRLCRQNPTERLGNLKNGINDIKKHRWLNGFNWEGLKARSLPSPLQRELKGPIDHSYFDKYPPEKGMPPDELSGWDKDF
As to conditions: at 0.1 µM.

The target in test [17] is T6, cGMP-dependent protein kinase 2 (Homo sapiens). The settings on record: at 1 µM.
Test [18] addresses T7, cAMP-dependent protein kinase catalytic subunit PRKX (Homo sapiens) (UniProt P51817).
T7 sequence (whole entry): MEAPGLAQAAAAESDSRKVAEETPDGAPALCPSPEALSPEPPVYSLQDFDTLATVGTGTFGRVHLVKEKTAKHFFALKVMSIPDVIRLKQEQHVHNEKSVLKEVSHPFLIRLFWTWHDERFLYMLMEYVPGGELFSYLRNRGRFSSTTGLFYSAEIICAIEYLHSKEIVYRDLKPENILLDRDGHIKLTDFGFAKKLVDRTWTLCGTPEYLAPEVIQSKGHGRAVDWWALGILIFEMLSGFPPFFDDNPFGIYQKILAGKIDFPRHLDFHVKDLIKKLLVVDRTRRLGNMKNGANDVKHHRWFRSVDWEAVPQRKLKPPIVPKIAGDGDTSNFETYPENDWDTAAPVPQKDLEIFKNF
The settings on record: at 0.1 µM.

The target of test [19] is T7, cAMP-dependent protein kinase catalytic subunit PRKX (Homo sapiens). The settings on record: at 1 µM.
Test [20] deals with Rho-associated protein kinase 1 (Homo sapiens) (UniProt Q13464). As to conditions: at 0.1 µM.
Chain of Rho-associated protein kinase 1 (Homo sapiens) (Q13464 2-1354 limits assumed): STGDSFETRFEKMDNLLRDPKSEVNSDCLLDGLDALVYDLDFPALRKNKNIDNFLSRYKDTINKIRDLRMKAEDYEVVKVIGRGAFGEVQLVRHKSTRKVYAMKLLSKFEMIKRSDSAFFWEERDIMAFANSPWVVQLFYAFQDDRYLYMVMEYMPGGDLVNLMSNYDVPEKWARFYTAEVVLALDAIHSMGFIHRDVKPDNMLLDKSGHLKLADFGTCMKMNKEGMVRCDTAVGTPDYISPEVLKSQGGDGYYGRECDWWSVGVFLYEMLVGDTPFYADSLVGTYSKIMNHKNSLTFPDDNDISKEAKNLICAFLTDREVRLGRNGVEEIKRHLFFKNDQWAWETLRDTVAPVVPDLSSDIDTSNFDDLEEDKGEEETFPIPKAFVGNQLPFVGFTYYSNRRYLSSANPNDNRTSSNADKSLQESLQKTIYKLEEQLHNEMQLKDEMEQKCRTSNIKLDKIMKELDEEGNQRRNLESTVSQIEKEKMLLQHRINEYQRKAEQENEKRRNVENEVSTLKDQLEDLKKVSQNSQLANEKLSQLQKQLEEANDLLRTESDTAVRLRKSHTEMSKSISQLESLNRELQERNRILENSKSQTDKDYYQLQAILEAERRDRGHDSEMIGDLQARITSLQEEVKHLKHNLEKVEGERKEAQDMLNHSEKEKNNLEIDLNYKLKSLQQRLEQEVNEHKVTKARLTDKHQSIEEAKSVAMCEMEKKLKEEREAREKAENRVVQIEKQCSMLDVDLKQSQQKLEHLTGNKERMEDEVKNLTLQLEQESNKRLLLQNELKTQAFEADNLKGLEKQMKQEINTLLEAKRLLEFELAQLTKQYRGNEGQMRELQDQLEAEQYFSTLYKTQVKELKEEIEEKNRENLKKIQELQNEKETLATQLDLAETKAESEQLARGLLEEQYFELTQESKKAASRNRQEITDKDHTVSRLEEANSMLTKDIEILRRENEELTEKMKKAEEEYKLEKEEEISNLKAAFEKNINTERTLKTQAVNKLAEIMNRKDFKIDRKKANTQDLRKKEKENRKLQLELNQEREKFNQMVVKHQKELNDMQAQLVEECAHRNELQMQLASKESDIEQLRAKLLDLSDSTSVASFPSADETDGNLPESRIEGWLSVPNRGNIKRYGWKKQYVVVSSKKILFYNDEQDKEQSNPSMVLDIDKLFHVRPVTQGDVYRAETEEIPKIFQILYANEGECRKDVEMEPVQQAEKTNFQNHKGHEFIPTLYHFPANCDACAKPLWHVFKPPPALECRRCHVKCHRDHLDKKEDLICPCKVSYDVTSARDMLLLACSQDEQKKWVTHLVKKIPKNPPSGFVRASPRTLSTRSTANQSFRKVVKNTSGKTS

For orientation: inhibition means the relative decrease from the control value, in per cent. `CCS(=O)(=O)c1ccc(OC)c(Nc2ncc(-c3cccc(C(C)=O)c3)o2)c1`: the inhibition in [1] was 1.69%; in [2] it was 1.79%; in test [3], -0.79%; in [4] it was 2.27%; in test [5], 3.34%; in test [6] it was 1.16%. In addition, the inhibition was found to be 1.89% in test [7]; 2.32% in test [8]; 2.22% in test [9]; 2.04% in test [10]; 1% in [11]; 2.85% in [12]. Besides, the inhibition in [13] was 1.31%; in test [14] it was 1.67%; in [15], 2.08%; in test [16], -0.65%; in test [17], 2.63%; in [18], 1.59%. The values for the inhibition in test [19] and in [20] were 3.12% and 0.01%, respectively.
